Screens from PubChem BioAssay.
GC-A act – GC-A (human) enzyme activation; HEK293 GC-A cells, cGMP TR-FRET, EC30 ANP; 0% at EC30 ANP, 100% saturating ANP; hit rate 0.14% among 370,000; AID 1671463; activation, % at 10 µM; in the data active = activation above about 40%
NadD inh – inhibitors of Staphylococcus aureus NadD; inhibition, % at 20 µM; hit rate 0.78% among 360,000; purified NadD enzyme, colorimetric absorbance read-out; in the data active = inhibition above about 26%
Neddylation inh – inhibitors of human cullin neddylation; TR-FRET cullin neddylation, biochemical; AID 651699; P61081+Q13564; inhibition, % at 25 µM; hit rate 0.58% among 360,000; in the data active = inhibition above about 36%
GC-B act – GC-B (human) receptor activation; P20594; HEK293-GC-B cells, CNP EC30, cGMP TR-FRET; 0% at EC30 CNP, 100% saturating CNP; activation, % at 10 µM; hit rate 0.11% among 370,000; AID 1920062;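 active = activation at 10 µM reaching about 35% in either raw or pattern-adjusted values, limit read from the data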
Target sequence (P20594 whole entry, looked up): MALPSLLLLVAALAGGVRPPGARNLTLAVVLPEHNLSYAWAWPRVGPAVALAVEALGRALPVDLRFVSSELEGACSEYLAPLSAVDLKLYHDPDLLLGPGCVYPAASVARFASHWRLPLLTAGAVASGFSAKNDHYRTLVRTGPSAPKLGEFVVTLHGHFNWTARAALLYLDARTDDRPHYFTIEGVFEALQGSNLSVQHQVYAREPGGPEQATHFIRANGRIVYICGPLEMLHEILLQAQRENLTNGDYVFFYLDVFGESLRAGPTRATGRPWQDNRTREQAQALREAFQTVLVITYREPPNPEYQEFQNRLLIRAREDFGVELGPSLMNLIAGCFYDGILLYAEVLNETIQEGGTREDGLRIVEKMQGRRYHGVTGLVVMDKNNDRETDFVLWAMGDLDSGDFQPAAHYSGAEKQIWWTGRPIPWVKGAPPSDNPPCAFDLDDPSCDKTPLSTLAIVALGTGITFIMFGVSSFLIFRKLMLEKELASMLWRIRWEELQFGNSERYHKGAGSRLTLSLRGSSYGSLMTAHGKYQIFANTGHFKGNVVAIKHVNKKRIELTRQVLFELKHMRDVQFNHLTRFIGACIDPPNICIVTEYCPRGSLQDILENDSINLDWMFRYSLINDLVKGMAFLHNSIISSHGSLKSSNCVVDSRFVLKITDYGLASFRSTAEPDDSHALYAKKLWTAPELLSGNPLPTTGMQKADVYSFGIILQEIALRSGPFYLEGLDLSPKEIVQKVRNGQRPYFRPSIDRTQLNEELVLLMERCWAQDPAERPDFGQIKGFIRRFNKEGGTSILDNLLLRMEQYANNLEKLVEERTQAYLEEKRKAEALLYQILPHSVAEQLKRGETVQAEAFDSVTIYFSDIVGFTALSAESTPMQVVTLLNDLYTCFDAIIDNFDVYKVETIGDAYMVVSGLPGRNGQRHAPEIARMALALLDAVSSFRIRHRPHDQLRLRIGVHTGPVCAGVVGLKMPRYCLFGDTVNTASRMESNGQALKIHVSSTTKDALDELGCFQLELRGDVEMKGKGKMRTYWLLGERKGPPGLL
Neddyl conf – cullin neddylation inhibition, confirmation; shares compounds with Neddylation inh; TR-FRET cullin neddylation biochemical assay; calls only at 25 µM; hit rate 13% among 1,800; AID 652217; in the data active = inhibition above about 40%;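 note: neddylation substrate is the cullin 1 ring ligase complex with SKP2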
* = called active by the depositor; i = inactive; . = not tested or not shown; + = active, no number. This is a sample that favours compounds with a hit; in the whole collection about 1.5% have one here.

SMILES	GC-A act	NadD inh	Neddylation inh	GC-B act	Neddyl conf
COc1ccc(C(=O)NC(=S)NNC(=O)c2ccccc2O)cc1	2	0	1	-1	.
CC(=O)Nc1cc(-c2ccc(C(=O)N3CCOCC3)cc2)cn2c(-c3ccc(F)c(Cl)c3)cnc12	4	1	12	2	.
CCOC(=O)[C@@]12CCCC3=C1N(CCC3)C(=O)[C@H]2CC(=O)N1CCCC1	1	.	.	5	.
Cc1cccc(C)c1NC(=O)C(c1ccncc1)n1c(=O)c(-c2ccccc2)nc2ccccc21 (configuration not stated)	0	.	62*	-4	+
O=C(NCc1ccco1)C1CCCN(S(=O)(=O)c2cccs2)C1 (configuration not stated)	-2	.	.	-2	.
CCC(C(=O)Nc1ccccc1N1CCCC1)c1cccc(Cl)c1 (configuration not stated)	-9	.	.	-14	.
COC(=O)c1ccc2[nH]c(CO)c(-c3ccccc3)c2c1	-5	-9	.	-13	.
C[C@H](O)[C@@H]1C(=O)N2CCc3c([nH]c4c(-c5ccccc5)cccc34)[C@@H]2C[C@@H]1N(C)C(=O)/C=C/c1ccccc1	-9	.	.	-5	.
CCS(=O)(=O)Nc1ccc(C2=NN(C(=O)c3ccco3)C(c3cccs3)C2)cc1 (configuration not stated)	-22	-1	42*	-16	i
O=C(N/N=C/c1c(O)n(Cc2ccccc2)c(=O)c2ccccc12)c1cccnc1	4	8	42*	-3	.
CCC(CO)Nc1cccc2c1S(=O)(=O)N(Cc1cn(Cc3ccc(F)cc3)nn1)Cc1ccccc1O2 (configuration not stated)	2	.	.	6	.
COC(=O)[C@]12C[C@H](CC(=O)NCc3ccc(C)o3)C(=O)N(Cc3ccco3)C1=C[C@H](C1CCCC1)O[C@@H]2C	-8	.	.	-5	.
CC(C)(C)OC(=O)NC1CCN(c2nc(-c3ccc(Br)cc3)cs2)CC1	7	.	.	-3	.
COCCCn1cnc2c(c1=O)c1nc3ccccc3nc1n2CCc1ccccc1	16	-5	54*	4	i
Cc1ccc(Oc2nnc(-c3ccc(C)cc3)c3ccccc23)cc1	-8	8	-35	-3	.
CCOC(=O)C1=C(C)NC(C)=C(C(=O)OCC)C1C	1	0	47*	-1	.
COc1ccccc1OCC(=O)/C=C1/N(C)c2ccccc2C1(C)C	-7	0	46*	-3	i
CSc1nnc(-c2sc3cc(C(F)(F)F)cnc3c2-c2ccccn2)n1C	2	-1	42*	2	i
Cc1c(C)c2ccc(OC(C)C(=O)NCCCN3CCOCC3)c(C)c2oc1=O (configuration not stated)	0	-1	46*	4	i
COc1cc(O)c(C(CC(=O)N2CCC(C)CC2)c2ccc3c(c2)OCO3)c(OC)c1 (configuration not stated)	-23	.	.	-22	.
COc1ccc(CCN(C)C(=O)CN2C(=O)NC3(CCCCC3C)C2=O)cc1OC (configuration not stated)	3	-2	59*	0	i
O=C(Nc1ccc2nsnc2c1)C1CC1	2	1	56*	5	+
CCN(CC)c1ccc(/C=N\NC(N)=O)cc1	-4	1	40*	-3	i
CCN(CC)C(=O)c1ccc2nc(-c3ccccc3)c(-c3ccccc3)nc2c1	-5	-4	44*	-3	i
COC(=O)[C@]12C[C@H](CC(=O)NCCC(C)C)C(=O)N(Cc3cccc4ccccc34)C1=C[C@H](C(C)C)O[C@@H]2C1CC1	-9	.	.	0	.
SMILES	GC-A act	NadD inh	Neddylation inh	GC-B act	Neddyl conf
COc1ccc(-c2ccc(-c3nnc(Cc4ccc(OC)c(OC)c4)o3)cc2)cc1	3	-8	44*	-5	i
COC(=O)C1C(O)=C(C=Nc2cccc3ccccc23)C(=O)CC1(C)C (configuration not stated)	-4	-5	40*	-5	+
COc1ccc(Cn2c(O)c(C=Nc3ccccc3C(=O)O)c3ccccc3c2=O)cc1	-3	16	-20	1	.
COc1cccc(Nc2ccc(C(=O)O)cc2N)c1	-4	1	40*	-4	.
COCCN(CCOC)C(=O)c1sc2nc(-c3ccccc3)cn2c1C	1	3	-2	-5	.
CCOC(=O)N1CCN(CCC(=O)c2ccc(Br)cc2)CC1	53*	-7	1	-11	.
CCOC(=O)C1=C(C)NC(C)=C(C(=O)OCC)C1C(=O)OCC(=O)NCc1ccccc1	-6	-5	.	-2	.
O=C1Nc2ccccc2N=C(c2ccc3c(c2)OCO3)C1N(C(=O)c1ccnc2ccccc12)c1ccccc1 (configuration not stated)	-9	13	-11	-8	.
O=C(N/N=C/c1sc(N2CCOCC2)nc1-c1ccccc1)c1cccc(S(=O)(=O)N2CCOCC2)c1	-1	-6	37*	-2	.
O=C(CC1CCCC1)N1CC[C@H]2[C@H](CCCN2Cc2ccc(F)cc2)C1	2	.	.	1	.
Nc1cc(S(=O)(=O)O)cc2ccc(S(=O)(=O)O)cc12	2	0	44*	2	.
CCNC(=O)N1C[C@H]2CON(C)[C@H]2C[C@H]1c1ccc(N2CCCCC2)cc1	0	.	.	3	.
Cc1cc(-c2ccc3c(c2)COc2c4ccccc4nn2-3)on1	-1	-4	43*	-2	i
Cc1nn2c(C)nc3sc4c(c3c2nc1=O)CC(C)(C)OC4	10	-8	43*	4	i
Cc1cccc(OCC(C)CN2CCC(C(O)(c3ccccc3)c3ccccc3)CC2)c1 (configuration not stated)	-13	.	.	-10	.
CC(C)C[C@H]1COc2cccc(F)c2S(=O)(=O)N1Cc1cn(Cc2ccc(C(F)(F)F)cc2)nn1	3	.	.	6	.
COC(=O)C(C[N+](=O)[O-])C1=C(O)CC(C)(C)CC1=O (configuration not stated)	5	.	.	2	.
CC1Nc2ncnc(N3CCN(c4ccccc4)CC3)c2N(Cc2ccc(Cl)cc2)C1=O (configuration not stated)	-2	14	-5	-8	.
CCCCOCC1CN(CCCC)S(=O)(=O)c2c(cccc2Sc2ccc(OC)c(OC)c2)O1 (configuration not stated)	-1	.	.	-1	.
O=S1(=O)c2ccc(Br)cc2OC[C@@H](Cc2ccccc2)N1Cc1cn(Cc2ccc(Cl)cc2)nn1	-6	.	.	6	.
CS(=O)(=O)c1cccc(-c2nnc(NC(=O)c3ccc4ncsc4c3)o2)c1	-2	12	7	-1	.
COc1ccc(OC)c2[nH]c(=O)c(CCNC(=O)c3ccc4c(c3)OCO4)cc12	-1	-1	41*	-6	i
CC(=O)c1ccc(-c2cnc3c(NC=O)cc(-c4ccc(C(=O)NC5CC5)cc4)cn23)cc1	9	-11	48*	10	i
COc1cc(C2Nc3cccc4cccc(c34)N2)ccc1O	-6	59*	-17	-10	.
c1ccc(C[n+]2cccc3c4ccccc4ccc32)cc1	5	4	60*	2	.
CCC1CCCCN1C(=O)c1cc2c(=O)n3cccc(C)c3nc2s1 (configuration not stated)	.	6	56*	.	i
